# KCNQ2 enhance – enhances the rat KCNQ2 potassium channel. 310,000 compounds, 0.54% hits. CHO-K1 KCNQ2, FluxOR thallium flux fluorescence; hits give high values. O88943. B-score at 10 µM;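 active = fluorescence ratio B-score at least 3 SD of library B-scores, with initial fluorescence B-score within 3 of them, cut at about 5.3 in these data; same plate scores as AID 2156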;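 note: B-score of peak minus minimum over baseline fluorescence ratio after K+ and Tl+ stimulus; positive B-score means potentiation of KCNQ2 with more thallium influx and brighter signal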
# KCNQ2 inh – inhibitors of rat KCNQ2 potassium channel; CHO-K1 KCNQ2, FluxOR thallium flux, 20 min; hits give low values; B-score at 10 µM; 310,000 compounds, 1.1% hits; AID 2156; O88943;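 active = fluorescence ratio B-score at most minus 3 library SDs, with starting brightness B-score within 2 library SDs, cut at about -5.5 in these data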
# Kir21 confirm – confirmation of mouse Kir2.1 potassium channel inhibitors; shares compounds with KCNQ2 enhance; Kir2.1-expressing cells, FluxOR thallium flux fluorescence; hits give low values; Tl flux remaining, % of negative control (hits give low values), % at 10 µM; 2,300 compounds, 41% hits; AID 2032;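 active = Primary-screen hit whose thallium flux fell at least 3 control SD below untreated wells in both duplicates, with normal baseline fluorescence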;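 note: 0% = blank wells without stimulus and 100% = stimulated no-compound controls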
# HEK293 ctr – alters thallium flux in parental HEK293 cells, Kir2.1 counter-screen; FluxOR signal as % of negative control (100 = no effect), % at 10 µM; 2,300 compounds, 19% hits; AID 2105; shares compounds with KCNQ2 enhance; FluxOR thallium flux fluorescence; 0% = unstimulated blank wells;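 active = dye signal at least 3 control SD above or below untreated wells in both duplicates, raw fluorescence within 3, either direction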;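 note: percent is based on the flux ratio of peak minus minimum fluorescence over baseline F0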
# CHO-K1 Tl ctr – counter-screen for KCNQ2 potentiators: effect in parental CHO-K1 cells; activity increase over 3SD of controls, % at 10 µM; 1,200 compounds, 43% hits; FluxOR thallium flux fluorescence; zero = vehicle mean+3SD, 100% = vehicle-minus-blank window; shares compounds with KCNQ2 enhance;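 active = signal rise of at least 3 SD above the untreated control mean, in both duplicate wells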;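 note: counter screen of KCNQ2 potentiator hits so any rise reflects channel-independent effects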
# KCNQ1 sel pot – tests whether KCNQ2 potentiators also act on human KCNQ1; shares compounds with KCNQ2 enhance; CHO KCNQ1 stable, FluxOR thallium flux fluorescence; beyond 3SD, as % of vehicle-control signal; activation over 3SD threshold, % at 10 µM; 1,200 compounds, 28% hits;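 active = fluorescence ratio rise of at least 3 SD of vehicle wells above their mean, in both replicate wells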;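 note: 0% = vehicle mean plus 3 SD and 100% = vehicle minus unstimulated blank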
# KCNQ2 pot confirm – rat KCNQ2 channel potentiator confirmation | shares compounds with KCNQ2 enhance | CHO-KCNQ2 cells, FluxOR thallium flux fluorescence | potentiation, less the hit threshold, % at 10 µM | 1,200 compounds, 68% hits;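 active = fluorescence ratio rising 3 SD or more over the vehicle control mean in both replicates, plus primary screen hit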;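 note: peak minus minimum thallium fluorescence divided by baseline after K/Tl stimulus; 0% = vehicle mean plus 3 SD and 100% = vehicle minus unstimulated blank difference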
# Kir2-1 sel – selectivity of KCNQ2 potentiators: effect on mouse Kir2.1 | activity over 3SD threshold, % at 10 µM | shares compounds with KCNQ2 enhance | HEK293 Kir2.1, FluxOR thallium flux fluorescence | 1,200 compounds, 2% hits;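 active = fluorescence ratio rise of at least 3 SD above the vehicle-control mean, seen in both replicates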;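 note: 0% = vehicle mean plus 3 SD and 100% = vehicle minus no-stimulus blank window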
# KCNQ2 W236L MoA – potentiates the retigabine-insensitive rat KCNQ2 W236L mutant channel | AID 2558 | 940 compounds, 10% hits | current increase over 3SD of negative controls (%), hits give high values, % at 25 µM | CHO KCNQ2-W236L, automated patch clamp current | shares compounds with KCNQ2 enhance;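 active = current increase at least 3 SD of the untreated controls above them in both duplicate recordings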
# Target sequence (O88943 whole entry W236L, looked up): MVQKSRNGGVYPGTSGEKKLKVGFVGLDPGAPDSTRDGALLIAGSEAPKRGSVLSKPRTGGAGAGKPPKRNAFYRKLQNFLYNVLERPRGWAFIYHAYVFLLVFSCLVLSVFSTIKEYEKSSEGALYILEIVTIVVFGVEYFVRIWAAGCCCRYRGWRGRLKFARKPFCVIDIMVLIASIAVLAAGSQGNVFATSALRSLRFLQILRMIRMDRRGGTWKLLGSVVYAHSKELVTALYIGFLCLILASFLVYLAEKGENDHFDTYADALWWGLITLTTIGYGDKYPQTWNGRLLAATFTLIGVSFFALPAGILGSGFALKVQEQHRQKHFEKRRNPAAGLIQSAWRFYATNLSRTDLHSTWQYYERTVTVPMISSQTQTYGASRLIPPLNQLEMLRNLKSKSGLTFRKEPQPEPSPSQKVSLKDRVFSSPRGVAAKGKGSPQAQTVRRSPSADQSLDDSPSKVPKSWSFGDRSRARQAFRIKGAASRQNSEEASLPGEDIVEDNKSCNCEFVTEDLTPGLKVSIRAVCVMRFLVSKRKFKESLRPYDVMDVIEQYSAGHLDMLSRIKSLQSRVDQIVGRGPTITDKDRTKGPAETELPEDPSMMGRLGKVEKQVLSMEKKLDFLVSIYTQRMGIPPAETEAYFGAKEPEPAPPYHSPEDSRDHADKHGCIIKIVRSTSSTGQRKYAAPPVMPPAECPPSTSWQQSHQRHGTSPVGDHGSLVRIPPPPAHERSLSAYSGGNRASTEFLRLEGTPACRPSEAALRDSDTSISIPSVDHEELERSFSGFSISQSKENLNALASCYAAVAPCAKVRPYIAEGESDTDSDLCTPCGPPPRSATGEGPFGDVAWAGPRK
# Numbers without * were called inactive; i = inactive; . = no result given; + = active, no number. The list is not random: actives were taken first. Their share in the collection is about 1.6%.
SMILES,KCNQ2 enhance,KCNQ2 inh,Kir21 confirm,HEK293 ctr,others
CCCOc1cccc(C(=O)NC(=S)Nc2cccc(C(F)(F)F)c2)c1,.,i,.,.,
Cc1ccc(NC(=O)[C@H](Cc2ccccc2)NC(=O)[C@@H]2Cc3ccccc3CN2)c(C)c1,.,i,.,.,
COc1ccc(OC(C)C(=O)NCCC2=CCCCC2)cc1 (stereo not given),.,i,48%*,i,
COc1ccc(Cl)cc1C(=O)N(Cc1nc(-c2cccc(C)c2)no1)C(C)C,.,i,.,.,
CCOC(=O)c1c(CSc2ccc(CC)cc2)oc2ccc(O)c(CN(C)C)c12,-5.8,-5.8*,16%*,i,
COC(=O)CN1C(=O)Nc2ccc(Br)cc2C1c1ccccc1Cl (stereo not given),15*,i,i,i,CHO-K1 Tl ctr=-14;KCNQ1 sel pot=+;KCNQ2 pot confirm=38*;Kir2-1 sel=-37;KCNQ2 W236L MoA=6.9%*
Cc1cc(C)c(NC(=O)CC(C)(C)C)c(Cl)c1,25*,i,i,i,CHO-K1 Tl ctr=-8;KCNQ1 sel pot=-28;KCNQ2 pot confirm=73*;Kir2-1 sel=-29;KCNQ2 W236L MoA=i
COc1ccc([N+](=O)[O-])c(OC)c1C(=O)NC(=O)Nc1c(F)c(F)c(F)c(F)c1F,.,i,.,.,
Cc1ccc(S(=O)(=O)NC(C)c2ccccc2)cc1[N+](=O)[O-] (stereo not given),0.61,i,46%*,i,
O=C(NC(=S)Nc1ccc(N2CCCCC2)cc1)c1ccco1,8.5*,i,i,i,CHO-K1 Tl ctr=99*;KCNQ1 sel pot=4.1*;KCNQ2 pot confirm=40*;Kir2-1 sel=-25;KCNQ2 W236L MoA=i
O=[N+]([O-])c1ccc(C2CCCC/C2=N/OCc2ccc(F)cc2)c([N+](=O)[O-])c1 (stereo not given),.,i,.,.,
COc1cccc(CN(C(=O)Cn2nnc(-c3ccccc3F)n2)C(C(=O)NC(C)(C)C)c2ccncc2)c1 (stereo not given),.,i,.,.,
S=C(NC1CC1)NC1CCCc2ccccc21 (stereo not given),0.19,i,.,.,
COc1ccc(NC(=O)CSc2nnc(Cc3ccccc3)c(=O)n2N)cc1OC,1,i,.,.,
COc1cc(NC(=O)c2ccccc2F)ccc1NC(=O)c1cc2ccccc2o1,.,i,.,.,
CCOc1cc2[nH]c(=S)n(CCOC)c(=O)c2cc1OCC,0.16,i,.,.,
CCn1c([N+](=O)[O-])nc2c1c(=O)[nH]c(=O)n2C,.,i,.,.,
CCCCCCC/C(C)=N/NC(=O)CC(=O)NCCc1ccccc1,5.6*,i,i,i,CHO-K1 Tl ctr=7.3*;KCNQ1 sel pot=-16;KCNQ2 pot confirm=-24;Kir2-1 sel=-36
COC(=O)c1ccc(Nc2c([N+](=O)[O-])c(=O)oc3ccccc23)cc1,1.6,i,.,.,
COc1ccc(/C=N/N2CCN(c3ccccc3)CC2)cc1Br,.,i,.,.,
CCNC(=O)n1cc(-n2cncn2)c(-c2ccccc2)n1,.,i,.,.,
CC(NCCS(=O)(=O)c1ccc(Cl)cc1)c1cccc(Cl)c1 (stereo not given),0.87,i,34%*,i,
COc1cccc(OCc2cc(C(=O)NCCN3CCCCC3CO)no2)c1 (stereo not given),0.27,i,.,.,
Cc1csc(Nc2nc(N)c(C(=O)Nc3ccccc3)o2)n1,.,i,.,.,
Cc1cc(C)n(CCNC(=O)c2ccco2)n1,0.28,i,.,.,
SMILES,KCNQ2 enhance,KCNQ2 inh,Kir21 confirm,HEK293 ctr,others
COC(=O)CN1C(=O)N/C(=C/c2cc(OC)c(OC)cc2C)C1=O,.,i,.,.,
CC(NC(=O)C1CCCC1)c1ccc(Br)cc1 (stereo not given),7.1*,i,i,i,CHO-K1 Tl ctr=-21;KCNQ1 sel pot=28*;KCNQ2 pot confirm=9.0*;Kir2-1 sel=-28;KCNQ2 W236L MoA=i
CCC(C)N(C(=O)COc1ccccc1C(=O)NCc1ccccc1)C1CCS(=O)(=O)C1 (stereo not given),.,i,.,.,
N#Cc1ccccc1CSc1nc2ccsc2c(=O)n1Cc1ccccn1,.,i,.,.,
COC1=C(Nc2ccccc2OC)C(=O)c2ccccc2C1=O,.,i,.,.,
O=C(Nc1ccnn1C1CCN(Cc2cc3ccccc3[nH]2)CC1)C1CCOC1 (stereo not given),5.7*,i,i,i,CHO-K1 Tl ctr=-9;KCNQ1 sel pot=1.5*;KCNQ2 pot confirm=42*;Kir2-1 sel=-35;KCNQ2 W236L MoA=i
Cc1onc(-c2c(Cl)cccc2Cl)c1C(=O)Nc1ccc(C(N)=O)cc1,.,i,.,.,
Cn1c(SCC(=O)OCc2ccccc2)nnc1-c1ccco1,.,i,.,.,
COc1ccccc1C(=O)NNC(=S)NC(=O)c1cccs1,.,i,.,.,
CCc1cc(C(=O)Nc2ccc(S(=O)(=O)NC3=NCCCCC3)cc2)sc1C,.,i,.,.,
Cc1nn(-c2cccc(C(F)(F)F)c2)c(=O)c2noc(C)c12,0.76,i,.,.,
N=c1c2c(-c3ccccc3)c(-c3ccccc3)n(Cc3ccco3)c2ncn1Cc1ccccc1,-5.9,-5.9*,65%*,i,
CCS(=O)(=O)c1nc(S(=O)(=O)c2ccc(Cl)cc2)c(N2CCC(O)CC2)s1,0.04,i,.,.,
COc1cc(/C=C2\SC(=S)NC2=O)ccc1OS(=O)(=O)c1ccccc1,41*,i,i,i,CHO-K1 Tl ctr=-7;KCNQ1 sel pot=-12;KCNQ2 pot confirm=91*;Kir2-1 sel=-44;KCNQ2 W236L MoA=i
COc1ccc(CSC(=N)N)cc1[N+](=O)[O-],0.48,i,.,.,
Cc1ccc(O)c(C2=NNC(c3ccc(Cl)cc3)C2)c1 (stereo not given),.,i,.,.,
O=C(CC1CCCC1)N1CCCC(Nc2ccc(F)cc2)C1 (stereo not given),1.5,i,.,.,
Cc1ccc(C(=O)N/C(=C\c2ccc(-c3cccc([N+](=O)[O-])c3)o2)C(=O)NCCCN(C)C)cc1,1.7,i,.,.,
O=C(c1ccc(Cl)cc1)c1ccc(Oc2cc(NN3CCCCC3)c([N+](=O)[O-])cc2[N+](=O)[O-])cc1,.,i,.,.,
Cc1cccc(Nc2c3c(nc4ccccc24)CCC3)c1,.,i,31%*,i,
CCN(CC(=O)NC1CCS(=O)(=O)C1)S(=O)(=O)c1ccc(Cl)cc1C(F)(F)F (stereo not given),1,i,.,.,
CCOC(=O)c1ccc(NC(=O)C2CC3CCC2C3)cc1 (stereo not given),1.3,i,.,.,
O=C(/C=C/c1ccccc1Cl)c1ccc(O)cc1,.,i,.,.,
O=C(CC(C(=O)O)c1ccc(Cl)cc1)c1ccccc1 (stereo not given),.,i,.,.,
O=c1ccsn1Cc1ccccc1,5.7*,i,.,.,CHO-K1 Tl ctr=-18;KCNQ1 sel pot=-17;KCNQ2 pot confirm=-4;Kir2-1 sel=-63
Cc1cc(SCC(=O)NCC(c2cccs2)N2CCOCC2)c(C)cc1Br (stereo not given),5.4*,i,i,i,CHO-K1 Tl ctr=38*;KCNQ1 sel pot=-11;KCNQ2 pot confirm=-5;Kir2-1 sel=-48;KCNQ2 W236L MoA=i

# High-throughput results from PubChem.
